Results filed as inconclusive are left out. Active and inactive are the calls of the source. The call rests on the fitted dose curve; in most records, active means well fitted cell-killing curve with a large enough effect; inconclusive means small, poorly fitted or top-dose-only effect, or effect the other way; inactive means no such curve, though single readings can be large or run the other way.
Test: Quantitative High-Throughput drug screen in 47 multiple myeloma cell lines against the NCATS MIPE library collection: L363_DSMZ cell viability assay (AID 1918984); further: nearly all actives have a fitted effect of over 40% in size
Conditions: L363 myeloma viability, CellTiter-Glo ATP luminescence, 48 h; series mostly up to 45.8 µM
Text: PI: Beverly A. Mock Ph.D.
Laboratory of Cancer Biology and Genetics,
Center for Cancer Research, National Cancer Institute,
National Institute of Health, Bethesda, Maryland
Drug resistance and disease progression are common in multiple myeloma (MM) patients, underscoring the need for new therapeutic combinations. […] We hypothesized that effective combinations would reduce MYC expression and enhance p16 activity. […] These preclinical data identify potentially useful drug combinations for evaluation in drug-resistant MM and reveal potential mechanisms of combined drug sensitivity.
Described herein is the primary MIPE qHTS used to cherrypick compounds. Validated compounds were then further tested for potential synergistic activiy.
[1] Peat TJ, Gaikwad SM, Dubois W, Gyabaah-Kessie N, Zhang S, Gorjifard S, Phyo Z, Andres M, Hughitt VK, Simpson RM, Miller MA, Girvin AT, Taylor A, Williams D, D'Antonio N, Zhang Y, Rajagopalan A, Flietner E, Wilson K, Zhang X, Shinn P, Klumpp-Thomas C, McKnight C, Itkin Z, Chen L, Kazandijian D, Zhang J, Michalowski AM, Simmons JK, Keats J, Thomas CJ, Mock BA. Drug combinations identified by high-throughput screening promote cell cycle transition and upregulate Smad pathways in myeloma. Cancer Lett. 2023 Aug 1;568:216284. doi: 10.1016/j.canlet.2023.216284. Epub 2023 Jun 24. PMID: 37356470; PMCID: PMC10408729.
SEQUENCE No. (e.g., 1, 2, 3, etc.); […] (e.g., Cells, Incubation, Reagent, etc.); VALUE and DESCRIPTION.
1; Cells; 5 uL; white, solid bottom 1536-well Greiner assay plate.
2; Compounds; 23 nL; Kalypsis pin tool (Wako USA) equipped with a 1536-well pin head to transfer to the assay plates.
3; Incubation; 48 hours; 37C incubation.
4; Reagent;5uL; CellTiter Glo (Promega).
5; Detector; 425V; Luminescence; Viewlux PerkinElmer.
NOTES (numbers refer to Sequence numbers above)
1. The cell-based screening methods employed in this study were like those previously published. Briefly, the corresponding myeloma cell lines were screened in 1,536-well plates with 500 cells, 5-uL per well for inhibition of cell viability (assessed by measuring ATP levels with CellTiterGlo).
2. NCATS MIPE 4.0 library of approved and investigational drugs were added using the Kalypsis pin tool. Wells treated with DMSO only for 100% viability and media only for 0% viability were used as controls.
3. The assay plates were covered and incubated for 48 hours in a 37C, 5% CO2 incubator with controlled humidity.
4. After 48 hours, CellTilter-GloTM luminescent substrate mix (Promega) reagent was added to the assay plate and plates we incubated for 5 min at room temperature.
5. Signal was measured as median relative luminescence units on a ViewLux (PerkinElmer) multiplate reader.
[1] Heske CM, Davis MI, Baumgart JT, Wilson K, Gormally MV, Chen L, Zhang X, Ceribelli M, Duveau DY, Guha R, Ferrer M, Arnaldez FI, Ji J, Tran HL, Zhang Y, Mendoza A, Helman LJ, Thomas CJ. Matrix Screen Identifies Synergistic Combination of PARP Inhibitors and Nicotinamide Phosphoribosyltransferase (NAMPT) Inhibitors in Ewing Sarcoma. Clin Cancer Res. 2017 Dec 1;23(23):7301-7311. doi: 10.1158/1078-0432.CCR-17-1121. Epub 2017 Sep 12. PMID: 28899971; PMCID: PMC6636827.
Potency means the concentration at half of the fitted maximal effect.

Structure (SMILES)	Potency
COC[C@H]1OC(=O)c2coc3c2[C@@]1(C)C1=C(C3=O)[C@@H]2CC[C@H](O)[C@@]2(C)C[C@@H]1OC(C)=O	2350 nM (active)
O=C(Nc1ccncc1)C(=O)c1cn(Cc2ccc(Cl)cc2)c2ccccc12	13.2 nM (active)
C[C@@H]1CC[C@@]2(OC1)O[C@H]1C[C@H]3[C@@H]4CC=C5C[C@@H](O[C@@H]6O[C@H](CO)[C@@H](O[C@@H]7O[C@@H](C)[C@H](O)[C@@H](O)[C@@H]7O)[C@H](O)[C@@H]6O[C@@H]6O[C@@H](C)[C@H](O)[C@@H](O)[C@@H]6O)CC[C@]5(C)[C@@H]4CC[C@]3(C)[C@@H]1[C@H]2C	1870 nM (active)
CSCC[C@@H](NC(=O)[C@@H](Cc1ccccc1)NC(=O)CNC(=O)CNC(=O)[C@@H](N)Cc1ccc(O)cc1)C(=O)O	inactive
C[C@H]([C@H](O)CCC(C)(C)O)[C@H]1CC[C@@]2(O)C3=CC(=O)[C@@H]4C[C@@H](O)[C@@H](O)C[C@]4(C)[C@@H]3CC[C@]12C	inactive
C1=C2CCCN[C@H]2[C@@H]2C[C@H]1[C@@H]1CCCCN1C2	inactive
COC1=C[C@@H]2[C@@H]3Cc4ccc(OC)c(O)c4[C@]2(CCN3C)CC1=O	2960 nM (active)
CC(C)[C@]12O[C@@H]1[C@@H]1O[C@]13[C@]1(O[C@H]1C[C@@H]1C4=C(CC[C@@]13C)C(=O)OC4)[C@H]2O	inactive
N=c1c2c(-c3ccccc3)c(-c3ccccc3)n(Cc3ccccc3)c2ncn1C1CCC(O)CC1 (stereo not given)	5260 nM (active)
CCOP(=O)(OCC)C(C)NC(=O)N(CCCl)N=O (stereo not given)	inactive
CCN1CCN(C(=O)Cc2ccc(Nc3ncc(F)c(Nc4ccc(C(=O)Nc5ccccc5Cl)cc4)n3)cc2)CC1	1870 nM (active)
CC[C@@H]1[C@@H](C)O[C@@](O)([C@@H](C)[C@H](O)[C@H](C)[C@H]2OC(=O)C=CC=C[C@@H](C)[C@@H]([C@@H](C)[C@@H](O)[C@H](C)[C@@]3(O)C[C@H](O[C@H]4C[C@H](O)[C@H](O)[C@H](C)O4)[C@H](CC)[C@@H](C)O3)OC(=O)C=CC=C[C@@H]2C)C[C@H]1O[C@H]1C[C@H](O)[C@H](O)[C@H](C)O1	372 nM (active)
COc1ccc2c(c[n+](C)c3c4cc5c(cc4ccc23)OCO5)c1OC	4180 nM (active)
C[C@]12CC[C@H]3[C@@H](CCC4=CC(=O)CC[C@@]43C)[C@H]1CC[C@H]2OC(=O)CCC1CCCC1	inactive
CC(C)N[C@@H]1CCn2c(=O)[nH]c3cccc(c32)[C@@H]1O	3320 nM (active)
O=C(N[C@@H](COc1ccc2[nH]c(=O)[nH]c2c1)c1ccccc1)c1cccn(Cc2ccc(F)c(F)c2)c1=O	18700 nM (active)
COCC1(CO)C(=O)C2CCN1CC2 (stereo not given)	3320 nM (active)
O=C(O)CNC(=O)c1c(O)c2ccccc2n(Cc2ccccc2)c1=O	inactive
COc1ccc2c(c1)CN(C)CC2c1ccc(Cl)c(Cl)c1 (stereo not given)	13200 nM (active)
c1ccc(CCCN2CCN(CCOC(c3ccccc3)c3ccccc3)CC2)cc1	inactive

Structure (SMILES)	Potency
CCC(=O)OC1CCC2C3CCC4=CC(=O)CC[C@@]4(C)C3CC[C@]12C (stereo not given in full)	inactive
C[C@H]1CCCC=CC2C[C@H](O)C[C@@H]2[C@H](O)C=CC(=O)O1 (stereo not given in full)	inactive
Cc1c(C(=O)c2cccc3ccccc23)c2cccc3c2n1[C@H](CN1CCOCC1)CO3	3720 nM (active)
CCCC[N+]1(C)[C@H]2CC(OC(=O)[C@H](CO)c3ccccc3)C[C@H]1[C@H]1O[C@H]12 (stereo not given in full)	inactive
CC(=O)N(C)c1cccc(-c2ccnc3c(C(=O)c4cccs4)cnn23)c1	inactive
CN(C)NC(=O)CCC(=O)O	inactive
Cc1ccccc1-n1c(Cn2ncc3c(N)ncnc32)nc2cccc(C)c2c1=O	74.3 nM (active)
C[C@]12COC(=O)C[C@@H]1CC[C@@H]1[C@H]2CC[C@@]2(C)[C@H]1CC[C@]2(C)O	inactive
CC1=C(O)C(=O)C=C2C1=CC=C1[C@@]2(C)CC[C@@]2(C)[C@@H]3C[C@](C)(C(=O)O)CC[C@]3(C)CC[C@]12C	662 nM (active)
Cc1[nH]nc2ccc(-c3cncc(OC[C@@H](N)Cc4c[nH]c5ccccc45)c3)cc12	inactive
CN1[C@H]2CC(O)C[C@H]1[C@H]1O[C@H]12 (stereo not given in full)	inactive
CC[C@H]1C=CC=CC[C@@H](C)[C@H](O)[C@@](C)(O)C(=O)[C@@H](C)[C@H](O)[C@@H](C)C(=O)[C@@H](C)[C@H](O)[C@@H](C)C=CC(=O)O[C@@H]2[C@@H](C)[C@H](CC1)O[C@]1(CC[C@H](C)[C@H](C[C@@H](C)O)O1)[C@H]2C	1 nM (active)
COc1ccc(C(=O)c2c(C)n(CCN3CCOCC3)c3cc(I)ccc23)cc1	8330 nM (active)
COc1cc([C@@H]2c3cc4c(cc3[C@@H](O)C3COC(=O)C32)OCO4)cc(OC)c1O (stereo not given in full)	13.2 nM (active)
CCN1C[C@]2(OC(=O)c3ccccc3NC(C)=O)CC[C@H](OC)[C@@]34[C@H]5CC6[C@@H](OC)C[C@](O)(C(C[C@@H]23)[C@@H]14)[C@@]5(O)[C@@H]6OC	inactive
CC(C)[C@H]1C(=O)N[C@H](CO)Cc2c[nH]c3cccc(c23)N1C	inactive
Cc1c(C(=O)Nc2cccc(C(F)(F)F)c2)cc(-c2ccccc2)n1CCCN1CCOCC1	5900 nM (active)
C[C@@H]1O[C@@H](O[C@@H]2C=C3CC[C@@H]4[C@@H](CC[C@]5(C)[C@H](c6ccc(=O)oc6)CC[C@@]45O)[C@@]3(C)CC2)[C@H](O)[C@H](O)[C@H]1O	8.3 nM (active)
CC1(N2CCC(n3c([C@@H]4CCCNC4)nc4ccccc43)CC2)CCCCCCC1	6620 nM (active)
O=C1C=CC[C@@H]2[C@H]3CCCN4CCC[C@@H](CN12)[C@@H]34	inactive

— PubChem BioAssay (NCATS)
